Data reported in PubChem BioAssay (NCATS).
Records with an inconclusive call do not appear. A call without a number means that no potency is given here. A number with no mark means an inactive call. Active and inactive are the calls of the source. Calls come from the whole dose curve; as a rule, active = well fitted inhibition curve with a large enough effect; inconclusive = small, poorly fitted or top-dose-only effect; inactive = flat fitted curve, though single readings scatter.

Experiments:
JCK = assay: qHTS profiling for inhibitors of Plasmodium falciparum proliferation (AID 504749); note: potency is the fitted concentration of half-maximal effect; conditions: P. falciparum in erythrocytes, SYBR Green DNA, 72 h; series mostly up to 28.7 µM
Method in brief: (§1)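 Fluorescence of SYBR Green-bound parasite DNA, read at 485/535 nm, served as the growth measure. Infected erythrocytes were cultured with compound 72 h; artemisinin (0.29 uM) and DMSO wells defined the normalization range.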

N140 = assay: as above; conditions: P. falciparum in erythrocytes, SYBR Green DNA, 72 h; series mostly up to 28.7 µM
Method in brief: as §1

P93_24 = assay: as above; conditions: P. falciparum in erythrocytes, SYBR Green DNA, 72 h; series mostly up to 28.7 µM
Method in brief: as §1

P94_40 = assay: as above; conditions: P. falciparum in erythrocytes, SYBR Green DNA, 72 h; series mostly up to 28.7 µM
Method in brief: as §1

PAD = assay: as above; conditions: P. falciparum in erythrocytes, SYBR Green DNA, 72 h; series mostly up to 28.7 µM
Method in brief: as §1

PC15 = assay: as above; conditions: P. falciparum in erythrocytes, SYBR Green DNA, 72 h; series mostly up to 28.7 µM
Method in brief: as §1

PC26 = assay: as above; conditions: P. falciparum in erythrocytes, SYBR Green DNA, 72 h; series mostly up to 28.7 µM
Method in brief: as §1

PC49 = assay: as above; conditions: P. falciparum in erythrocytes, SYBR Green DNA, 72 h; series mostly up to 28.7 µM
Method in brief: as §1

SC27B = assay: as above; conditions: P. falciparum in erythrocytes, SYBR Green DNA, 72 h; series mostly up to 28.7 µM
Method in brief: as §1

TAB109 = assay: as above; conditions: P. falciparum in erythrocytes, SYBR Green DNA, 72 h; series mostly up to 28.7 µM
Method in brief: as §1

TAB113 = assay: as above; conditions: P. falciparum in erythrocytes, SYBR Green DNA, 72 h; series mostly up to 28.7 µM
Method in brief: as §1

TAB165 = assay: as above; conditions: P. falciparum in erythrocytes, SYBR Green DNA, 72 h; series mostly up to 28.7 µM
Method in brief: as §1

W2 = assay: as above; conditions: P. falciparum in erythrocytes, SYBR Green DNA, 72 h; series mostly up to 28.7 µM
Method in brief: as §1

NIH3T3 = assay: Cytotoxic Profiling of Annotated Libraries Using Quantitative High-Throughput Screening (AID 1296008); conditions: Five cell lines viability, CellTiter-Glo ATP luminescence, 48-72 h; max response: active compounds read low
Method in brief: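 Compounds were pin-transferred onto cells and incubated 48 or 72 hr at 37 degree Celsius, 95% humidity. CellTiter-Glo was added, plates sat 10 min at room temperature, then ATP-coupled luminescence was imaged as the viability read-out.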

HACAT = assay: qHTS assay to identify novel small-molecules to repurpose for Merkel cell carcinoma treatment (AID 1296009); conditions: MCC and control cell lines, CellTiter-Glo viability, 72 h; at 44.8 µM (top of the series) unless noted
Method in brief: (§2)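 Luminescence from CellTiter-Glo, read 10 min after addition at room temperature, reported viability following a 72 hr, 37 degree celsius treatment with NPC or MIPE compounds in titration; values normalized to plate controls.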

HEK293T = assay: as above; conditions: MCC and control cell lines, CellTiter-Glo viability, 72 h; at 44.8 µM (top of the series) unless noted
Method in brief: as §2
Note: nearly all actives have a fitted effect of over 60% in size.

SMILES | Potency (JCK) | Potency (N140) | Potency (P93_24) | Potency (P94_40) | Potency (PAD) | Potency (PC15) | Potency (PC26) | Potency (PC49) | Potency (SC27B) | Potency (TAB109) | Potency (TAB113) | Potency (TAB165) | Potency (W2) | max response (NIH3T3) [%] | outcome (HACAT) | outcome (HEK293T)
CCCCCCc1ccc(O)cc1O | inactive | inactive | inactive | inactive | inactive | inactive | inactive | inactive | inactive | inactive | inactive | inactive | inactive | 4.72 | – | –
Cc1ccnc(NS(=O)(=O)c2ccc(N)cc2)n1 | inactive | inactive | inactive | inactive | inactive | inactive | inactive | inactive | inactive | inactive | inactive | inactive | inactive | – | inactive | inactive
CCCC(=O)Nc1ccc(OCC(O)CNC(C)C)c(C(C)=O)c1 (stereo unspecified) | – | – | – | – | – | – | – | – | – | – | – | – | – | – | inactive | –
COc1ccc(OC)c(C(O)CNC(=O)CN)c1 (stereo unspecified) | – | – | – | – | – | – | – | – | – | – | – | – | – | – | inactive | –
CCCCCCCCCCOCC(O)CN (stereo unspecified) | inactive | – | – | – | – | – | – | – | – | – | inactive | – | – | – | – | –
CNCCC(Oc1ccccc1C)c1ccccc1 (stereo unspecified) | inactive | – | – | inactive | inactive | – | – | – | inactive | inactive | inactive | – | 3.79 µM (active) | – | – | –
O=C(O)CCCCC(=O)O | inactive | inactive | inactive | inactive | inactive | inactive | inactive | inactive | inactive | inactive | inactive | inactive | inactive | – | – | –
Cc1c(F)c(N2CCNC(C)C2)cc2c1c(=O)c(C(=O)O)cn2C1CC1 (stereo unspecified) | inactive | inactive | inactive | inactive | inactive | inactive | inactive | inactive | inactive | inactive | inactive | inactive | inactive | – | – | inactive
O=C1OC(c2ccc(O)cc2)(c2ccc(O)cc2)c2ccccc21 | inactive | – | – | inactive | inactive | inactive | inactive | inactive | inactive | inactive | inactive | inactive | inactive | – | – | –
CN1C(CCl)Nc2cc(Cl)c(S(N)(=O)=O)cc2S1(=O)=O (stereo unspecified) | inactive | inactive | inactive | inactive | inactive | inactive | inactive | inactive | inactive | inactive | inactive | inactive | inactive | – | – | –
Cc1c(C(N)=O)cc([N+](=O)[O-])cc1[N+](=O)[O-] | inactive | inactive | inactive | inactive | inactive | inactive | inactive | inactive | inactive | inactive | inactive | inactive | – | – | – | –
Nc1ccc(/C=C/c2ccc(N)cc2S(=O)(=O)O)c(S(=O)(=O)O)c1 | inactive | inactive | inactive | inactive | inactive | inactive | inactive | inactive | inactive | inactive | – | inactive | inactive | – | – | –
CC(C)(CO)[C@@H](O)C(=O)NCCCO | inactive | inactive | inactive | inactive | inactive | inactive | inactive | inactive | inactive | inactive | inactive | inactive | inactive | – | – | –
CC(C)NC[C@@H](O)COc1cccc2ccccc12 | – | 12.6 µM (active) | – | 12.6 µM (active) | – | 8.91 µM (active) | – | – | – | 12.6 µM (active) | – | 7.94 µM (active) | 1.69 µM (active) | – | – | –
CCOC(=O)n1ccn(C)c1=S | inactive | inactive | inactive | inactive | inactive | inactive | inactive | inactive | inactive | inactive | inactive | inactive | inactive | – | – | –
C[C@]12CC[C@@H]3c4ccc(O)cc4CC[C@H]3[C@@H]1CC[C@@H]2O | inactive | inactive | inactive | inactive | inactive | inactive | inactive | inactive | inactive | inactive | inactive | inactive | inactive | – | – | –
CC(C)COC(=O)OCN1C(=O)CN(CCN2CC(=O)N(COC(=O)OCC(C)C)C(=O)C2)CC1=O | inactive | inactive | inactive | inactive | inactive | inactive | inactive | inactive | inactive | inactive | inactive | inactive | inactive | – | – | –
CC(Cc1cccc(C(F)(F)F)c1)NCCOC(=O)c1ccccc1 (stereo unspecified) | inactive | inactive | inactive | inactive | inactive | inactive | inactive | inactive | inactive | inactive | inactive | inactive | – | – | – | –
CN1C2CCC1CC(OC(=O)c1c[nH]c3ccccc13)C2 (stereo unspecified) | inactive | inactive | inactive | inactive | inactive | – | – | inactive | inactive | inactive | inactive | inactive | inactive | – | – | –

SMILES | Potency (JCK) | Potency (N140) | Potency (P93_24) | Potency (P94_40) | Potency (PAD) | Potency (PC15) | Potency (PC26) | Potency (PC49) | Potency (SC27B) | Potency (TAB109) | Potency (TAB113) | Potency (TAB165) | Potency (W2) | max response (NIH3T3) [%] | outcome (HACAT) | outcome (HEK293T)
CCCCCCCCCCCCCCNCCO | inactive | 14.1 µM (active) | – | – | – | – | inactive | inactive | inactive | inactive | inactive | inactive | 9.53 µM (active) | – | – | –
CCN1CCCC1=O | inactive | inactive | inactive | inactive | inactive | inactive | inactive | inactive | inactive | inactive | inactive | inactive | inactive | – | – | –
Cc1cccn2c(=O)c(-c3nnn[nH]3)cnc12 | inactive | inactive | inactive | inactive | inactive | inactive | inactive | inactive | inactive | inactive | inactive | inactive | inactive | – | – | inactive [at 17.4 µM]
CCN(CC)CCNC(=O)COc1ccc(Cl)cc1 | inactive | 12.6 µM (active) | 11.2 µM (active) | – | 11.2 µM (active) | inactive | – | – | 11.2 µM (active) | – | inactive | 11.2 µM (active) | 13.5 µM (active) | – | – | –
N[C@@H](Cc1cnc[nH]1)C(=O)O | inactive | inactive | inactive | inactive | inactive | inactive | inactive | inactive | inactive | inactive | inactive | inactive | inactive | – | – | –
C[C@H]1[C@H](NC(=O)/C(=N/OC(C)(C)C(=O)O)c2csc(N)n2)C(=O)N1S(=O)(=O)O (stereo in doubt) | inactive | inactive | inactive | inactive | inactive | inactive | inactive | inactive | inactive | inactive | inactive | inactive | inactive | – | – | –
CC[C@@H](CO)NCCN[C@@H](CC)CO | – | – | – | – | – | – | – | – | – | – | – | – | – | – | – | inactive
CC(=O)OCC(=O)NCCCOc1cccc(CN2CCCCC2)c1 | inactive | inactive | inactive | inactive | inactive | inactive | inactive | inactive | inactive | inactive | inactive | inactive | inactive | – | – | inactive
COc1cc(NS(C)(=O)=O)ccc1Nc1c2ccccc2nc2ccccc12 | 3.55 µM (active) | 2 µM (active) | 3.16 µM (active) | 2.51 µM (active) | 1.41 µM (active) | 2.82 µM (active) | 5.36 µM (active) | 3.16 µM (active) | 2.24 µM (active) | 3.16 µM (active) | 2 µM (active) | 2.24 µM (active) | 2.13 µM (active) | – | – | –
O=C(OCCOCCO)c1ccccc1Nc1cccc(C(F)(F)F)c1 | inactive | inactive | inactive | inactive | inactive | inactive | inactive | inactive | inactive | inactive | inactive | inactive | inactive | – | – | –
CC(O)C(=O)O (stereo unspecified) | inactive | inactive | inactive | inactive | inactive | inactive | inactive | inactive | inactive | inactive | inactive | inactive | inactive | – | – | –
CCN1CCC[C@H]1CNC(=O)c1c(OC)ccc(Br)c1OC | inactive | inactive | inactive | inactive | inactive | inactive | inactive | inactive | inactive | inactive | inactive | inactive | – | – | – | inactive
CC1=C(C(=O)O)N2C(=O)[C@@H](NC(=O)[C@H](N)c3ccc(O)cc3)[C@H]2SC1 | – | – | – | – | – | – | – | – | – | – | – | – | – | – | – | inactive
CCCCc1nc(Cl)c(CO)n1Cc1ccc(-c2ccccc2-c2nn[nH]n2)cc1 | inactive | 12.6 µM (active) | – | 10 µM (active) | – | inactive | – | inactive | – | – | – | 8.91 µM (active) | 10.7 µM (active) | – | – | –
CCN1CCN(c2cc3c(cc2F)c(=O)c(C(=O)O)cn3C2CC2)CC1 | inactive | inactive | inactive | inactive | inactive | inactive | inactive | inactive | inactive | inactive | inactive | inactive | – | – | – | –
CCCn1c(=O)[nH]c(=O)c2[nH]cnc21 | inactive | inactive | inactive | inactive | inactive | inactive | inactive | inactive | inactive | inactive | inactive | inactive | inactive | – | – | –
COc1cc(C(=S)N2CCOCC2)cc(OC)c1OC | inactive | inactive | inactive | inactive | inactive | inactive | inactive | inactive | inactive | inactive | inactive | – | inactive | – | – | –
NCCCC[C@H](N[C@@H](CCc1ccccc1)C(=O)O)C(=O)N1CCC[C@H]1C(=O)O | inactive | inactive | inactive | inactive | inactive | inactive | inactive | inactive | inactive | inactive | inactive | inactive | inactive | – | – | inactive
C1CCc2nnnn2CC1 | inactive | inactive | inactive | inactive | inactive | inactive | inactive | inactive | inactive | inactive | inactive | inactive | inactive | – | – | –
